This is an account of results in PubChem BioAssay AID1259421 (Broad Institute, 2018).

Molecules are shown by their SMILES. Where “and” joins values, the source holds several entries; their conditions need not be identical. Equal values may be shown once. Screen size: about 6,400 compounds; about 610 (9.5%) were called active. The sample holds actives, similar compounds and a random draw of the others, so the mix is not that of the screen. A number with no mark means an inactive call. No stated cut-off is given here; in the data, active means activity change below about -70%; inconclusive means no clear call, values can overlap the other calls; inactive means above that.

This test can be described thus: T. gondii ME49Luc in HeLa cells, luciferase assay, 72 h, no IFN-y (AID 1259421). Particulars: active compounds read low, concentration not given here.
As for `c1ccc2sc(C3(N4CCCC4)CCCCC3)cc2c1`, the activity change, negative = inhibition is 3.78%.

Take `O=C(Nc1ccncc1)C(=O)c1cn(Cc2ccc(Cl)cc2)c2ccccc12`: the activity change, negative = inhibition was -75.2% (active).

For the molecule `O=C(O)c1ccccn1.O=C(O)c1ccccn1.O=C(O)c1ccccn1.[Cr]`, the activity change, negative = inhibition is 10.5%.

For the molecule `COc1ccc(C[C@H]2NC[C@H](O)[C@H]2OC(C)=O)cc1`, the activity change, negative = inhibition was -80.3% (active) and -86.5% (active).

For the molecule `O=C(O)COc1ccc(Cl)cc1Cl`, the activity change, negative = inhibition was 5.11%.

As to `C[C@]12CC[C@@H]3c4ccc(OC(=O)N(CCCl)CCCl)cc4CC[C@H]3[C@@H]1CC[C@@H]2OP(=O)(O)O`, the activity change, negative = inhibition was 10.9%.

As to `NC1CCN(c2cccnc2)C1` (stereo not given), the activity change, negative = inhibition was 10.7%.

For `Cc1ccc2c(c1)Cc1c(C(=O)NC3CCCCC3)nn(-c3ccc(Cl)cc3Cl)c1-2`, the activity change, negative = inhibition is -23.4% and -2.64%.

Take `C[C@H](N)Cc1ccccc1`: the activity change, negative = inhibition was 4.68%.

Consider `CCCCC/C=C\C/C=C\C/C=C\C/C=C\CCCC(=O)NCCO`, for which the activity change, negative = inhibition is 34.9%.

With `CCN1CCN(C(=O)Cc2ccc(Nc3ncc(F)c(Nc4ccc(C(=O)Nc5ccccc5Cl)cc4)n3)cc2)CC1`, the activity change, negative = inhibition was -83.3% (active).

In the case of `C=C1CC2C(CC[C@]3(C)C(=O)CCC23)[C@@]2(C)C=CC(=O)C=C12` (stereo not given in full), the activity change, negative = inhibition was 11.4%.

As to `CC1=CC[C@@H]2[C@@H](C1)c1c(O)cc(CC#CCCCNS(C)(=O)=O)cc1OC2(C)C`, the activity change, negative = inhibition was 17.8%.

`C=C[C@H]1CN2CC[C@H]1C[C@@H]2[C@H](O)c1ccnc2ccccc12`: the activity change, negative = inhibition was -7.58%.

For `CNCC/C=C/c1cccnc1`, the activity change, negative = inhibition is 9.5%.

`CCC(CO)(C(=O)OC1CC2CCC(C1)[N+]2(C)C)c1ccccc1` (stereo not given): the activity change, negative = inhibition is 0.204%.

Regarding `OC1CC2CCCC(C1)N2Cc1ccccc1` (stereo not given), the activity change, negative = inhibition was 4.85%.

With `CC1(C)C2C[C@@H](O)[C@]3(C)C(CC[C@@]4(C)[C@H](c5ccoc5)OC(=O)[C@H]5O[C@]543)[C@@]2(C)[C@@H](O)C[C@H]1O` (stereo not given in full), the activity change, negative = inhibition was 4.33%.

As for `CCCC(C)(COC(N)=O)COC(N)=O`, the activity change, negative = inhibition is 8.01%.

Regarding `C(=C\c1ccccc1)/CN1CCN(CCOC(c2ccccc2)c2ccccc2)CC1`, the activity change, negative = inhibition is -4.36% and -26.8% and -5.08%.

For the molecule `CC(C)=CCC[C@]1(C)C=Cc2c(O)c3c(c(CC=C(C)C)c2O1)O[C@]12C(=C[C@@H]4C[C@H]1C(C)(C)O[C@@]2(CC=C(C)C(=O)O)C4=O)C3=O`, the activity change, negative = inhibition is -83.4% (active).

Turning to `Fc1ccc(C(OCCN2CCN(CCCc3ccccc3)CC2)c2ccc(F)cc2)cc1`, the activity change, negative = inhibition was -67.4% and 5.82%.

`CCN(CC)Cc1nccn1-c1ccc([N+](=O)[O-])cc1C(=O)c1ccccc1Cl`: the activity change, negative = inhibition was -2.08%.

Consider `CC(C)(c1ccc(OCC2CO2)cc1)c1ccc(OCC2CO2)cc1` (stereo not given), for which the activity change, negative = inhibition was 9.89%.

With `CN(C)CCNc1nc2cc(O)ccc2c2c1C(=O)c1ccccc1-2`, the activity change, negative = inhibition is -85.6% (active).

On to `CCC[C@@H]1CC2=CC(=O)CC[C@]2(C)[C@H]2CC[C@@]3(C)[C@@H](CC[C@@]3(O)CCC(=O)O)[C@H]12`, for which the activity change, negative = inhibition was 17.5%.

Consider `CC1(C)C(=O)C=C[C@@]2(C)C1C(=O)C(=O)[C@]1(C)C2CC[C@@]2(C)[C@H](c3ccoc3)C[C@H]3O[C@]321` (stereo not given in full), for which the activity change, negative = inhibition is -86.1% (active).

Consider `CC(=O)[O][Hg][c]1ccccc1`, for which the activity change, negative = inhibition is -50.7%.

Regarding `CN1CC(CNC(=O)OCc2ccccc2)CC2c3cccc4c3c(cn4C)CC21` (stereo not given), the activity change, negative = inhibition is 8.87% and 8.34%.

For `Cc1ccccc1-n1c(CF)nc2ccc(N)cc2c1=O`, the activity change, negative = inhibition was 11.5%.

`Oc1ccc2c3c1O[C@H]1c4[nH]c5ccccc5c4C[C@@]4(O)C(C2)N(CC2CC2)CC[C@]314`: the activity change, negative = inhibition was 10.7%.

`C[C@]12CC[C@H]3[C@@H](CC[C@@]45O[C@@H]4C(=O)C(C#N)C[C@]35C)[C@@H]1CC[C@@H]2O` (stereo not given in full): the activity change, negative = inhibition is 6.81%.

As to `O=C(CS(=O)C(c1ccccc1)c1ccccc1)NO` (stereo not given), the activity change, negative = inhibition is 2.69%.

With `CCOC(=O)c1ncc2[nH]c3ccc(OCc4ccccc4)cc3c2c1COC`, the activity change, negative = inhibition was -0.724% and 16.8%.

Regarding `COc1ccc(/C=C/C(=O)CC(=O)/C=C/c2ccc(OC)c(OC)c2)cc1OC`, the activity change, negative = inhibition is 2.29%.
